Measurements reported in PubChem BioAssay AID1159580 (chemical genetic matrix, 2015).
Where “and” joins values, the source holds several entries; their conditions need not be identical. Equal values may be shown once. The whole screen tested about 5,500 compounds, of which about 2,000 (36%) were called active. About 18% were inconclusive and are not listed. No stated cut-off is given here; in the data, active means normalized growth mostly below about 0.91 (no sharp cut-off); inconclusive means no clear call, values can overlap the other calls; inactive means mostly above about 0.92. The list shows a part of the results.

Assay: chemical genetic growth profiling, strain panel (AID 1159580);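 further: tested at 20 µM; growth read once vehicle control cultures reached saturation at 30 °C; 1 = growth at the plate median or of vehicle wells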
Conditions: S. cerevisiae deletion strains, growth OD

Measured: normalized growth

COC(=O)C1=C(C)NC(C)=C(C(=O)OCCN(C)Cc2ccccc2)C1c1cccc([N+](=O)[O-])c1 (stereo not given)
inactive: locus YAL013W, strain DEP1, stronger effect = lower value 1 | locus YAL021C, strain ccr4, stronger effect = lower value 0.98 | locus YAL026C, strain drs2, stronger effect = lower value 0.979 | locus YAL030W, strain snc1, stronger effect = lower value 1.01 | locus YAL040C, strain CLN3, stronger effect = lower value 1.02 | locus YBL061C, strain skt5, stronger effect = lower value 0.984 | locus YBR009C, strain hhf1, stronger effect = lower value 0.984 | locus YBR021W, strain FUR4, stronger effect = lower value 0.935 | locus YBR023C, strain chs3, stronger effect = lower value 0.989 | locus YBR171W, strain sec66, stronger effect = lower value 0.986 | locus YBR229C, strain ROT2, stronger effect = lower value 0.952 | locus YBR231C, strain swc5, stronger effect = lower value 0.978 | locus YBR279W, strain paf1, stronger effect = lower value 0.975 | locus YCL011C, strain gbp2, stronger effect = lower value 0.969 | locus YCL016C, strain dcc1, stronger effect = lower value 0.982 | locus YCL029C, strain bik1, stronger effect = lower value 0.981 | locus YCL061C, strain MRC1 (second series), stronger effect = lower value 0.972 | locus YCL069W, strain vba3, stronger effect = lower value 1 | locus YCR088W, strain abp1, stronger effect = lower value 0.984 | locus YDL005C, strain med2, stronger effect = lower value 0.986 | locus YDL035C, strain GPR1, stronger effect = lower value 0.983 | locus YDL040C, strain nat1, stronger effect = lower value 0.973 | locus YDL074C, strain BRE1, stronger effect = lower value 0.917 | locus YDL101C, strain DUN1, stronger effect = lower value 0.979 | locus YDL134C, strain PPH21, stronger effect = lower value 0.976 | locus YDL185W, strain tfp1, stronger effect = lower value 0.977 | locus YDL192W, strain arf1, stronger effect = lower value 0.992 | locus YDR001C, strain nth1, stronger effect = lower value 0.974 | locus YDR069C, strain doa4, stronger effect = lower value 0.977 | locus YDR101C, strain arx1, stronger effect = lower value 0.986 | locus YDR137W, strain rgp1, stronger effect = lower value 1.02 | locus YDR150W, strain NUM1, stronger effect = lower value 0.977 and 0.972 | locus YDR159W, strain sac3, stronger effect = lower value 0.93 | locus YDR162C, strain NBP2, stronger effect = lower value 1 | locus YDR195W, strain ref2 0.96 | locus YDR297W, strain sur2, stronger effect = lower value 0.972 | locus YDR318W, strain mcm21, stronger effect = lower value 0.944 | locus YDR334W, strain swr1, stronger effect = lower value 0.925 | locus YDR335W, strain msn5, stronger effect = lower value 0.986 | locus YDR363W, strain ESC2, stronger effect = lower value 1.03 | locus YDR388W, stronger effect = lower value 0.993 | locus YDR392W, strain spt3, stronger effect = lower value 0.968 | locus YDR502C, strain sam2, stronger effect = lower value 0.981 | locus YEL003W, strain gim4, stronger effect = lower value 0.996 | locus YEL037C, strain rad23, stronger effect = lower value 0.981 | locus YEL061C, strain CIN8 (second series), stronger effect = lower value 0.99 | locus YEL061C, strain CIN8, stronger effect = lower value 0.994 | locus YER002W, strain NOP16, stronger effect = lower value 1.01 | locus YER015W, strain faa2, stronger effect = lower value 0.988 | locus YER016W, strain bim1, stronger effect = lower value 0.983 | locus YER110C, stronger effect = lower value 0.976 | locus YER111C, strain swi4, stronger effect = lower value 0.989 | locus YER155C, strain BEM2 (second series), stronger effect = lower value 0.968 | locus YER155C, strain BEM2, stronger effect = lower value 0.99 | locus YER167W, strain BCK2, stronger effect = lower value 0.994 | locus YFR010W, strain ubp6, stronger effect = lower value 0.978 | locus YGL078C, strain dbp3, stronger effect = lower value 0.979 | locus YGL086W, strain mad1, stronger effect = lower value 0.986 | locus YGL167C, strain pmr1, stronger effect = lower value 1.05 | locus YGL173C, strain kem1, stronger effect = lower value 0.982 | locus YGL227W, strain vid30, stronger effect = lower value 0.989 | locus YGL240W, strain doc1, stronger effect = lower value 0.97 | locus YGL248W, strain PDE1, stronger effect = lower value 0.991 | locus YGL253W, strain hxk2, stronger effect = lower value 0.988 | locus YGR078C, strain PAC10, stronger effect = lower value 0.955 | locus YGR135W, strain pre9, stronger effect = lower value 0.972 | locus YGR229C, strain SMI1, stronger effect = lower value 0.982 | locus YGR252W, strain gcn5, stronger effect = lower value 0.902 | locus YHR013C, strain ard1, stronger effect = lower value 0.978 | locus YHR027C, strain rpn1, stronger effect = lower value 0.983 | locus YHR030C, strain SLT2, stronger effect = lower value 0.987 and 0.976 | locus YHR079C, strain IRE1 (second series), stronger effect = lower value 0.982 | locus YHR079C, strain IRE1, stronger effect = lower value 0.949 | locus YHR094C, strain hxt1, stronger effect = lower value 0.988 | locus YHR129C, strain ARP1, stronger effect = lower value 0.994 | locus YHR142W, strain chs7, stronger effect = lower value 1.02 | locus YHR200W, strain rpn10, stronger effect = lower value 0.989 | locus YIL066C, strain RNR3, stronger effect = lower value 0.973 | locus YIL073C, strain SPO22, stronger effect = lower value 1.12 | locus YIL125W, strain kgd1, stronger effect = lower value 0.99 | locus YIR030C, strain dcg1, stronger effect = lower value 0.979 | locus YJL092W, strain hpr5, stronger effect = lower value 0.996 | locus YJL095W, strain BCK1 (second series), stronger effect = lower value 0.983 | locus YJL095W, strain BCK1, stronger effect = lower value 0.988 and 0.979 | locus YJL115W, strain asf1, stronger effect = lower value 0.989 | locus YJL129C, strain trk1, stronger effect = lower value 0.959 | locus YJL134W, strain LCB3, stronger effect = lower value 0.987 | locus YJL154C, strain vps35, stronger effect = lower value 0.971 | locus YJL164C, strain tpk1, stronger effect = lower value 0.998 | locus YJL166W, strain qcr8, stronger effect = lower value 0.993 | locus YJL168C, strain set2, stronger effect = lower value 1 | locus YJL187C, strain SWE1 (second series), stronger effect = lower value 0.973 | locus YJL187C, strain SWE1, stronger effect = lower value 0.993 | locus YJR043C, strain POL32, stronger effect = lower value 0.997 | locus YJR066W, strain TOR1, stronger effect = lower value 0.917
